The nature of experiment [1]: qHTS assay to identify small molecule agonists of the vitamin D receptor (VDR) signaling pathway - cell viability counter screen (AID 743224). Also: nearly all actives have a fitted effect of over 50% in size. Also: potency is read from the fitted curve at half-maximal effect. The method, boiled down:
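Compounds were pin-transferred onto VDR-bla cells plated 4 h earlier; following 16 h incubation at 37C, cell viability was quantified by CellTiter-Glo luminescence after 30 min at room temperature.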

Experiment [2] in a line: qHTS assay to identify small molecule antagonists of the vitamin D receptor (VDR) signaling pathway - cell viability counter screen (AID 743225). Also: nearly all actives have a fitted effect of over 50% in size. Also: potency is read from the fitted curve at half-maximal effect. The essentials:
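Viability counter screen run in the same wells as the beta-lactamase reporter assay: HEK 293T VDR-UAS-bla cells, 16 h compound exposure at 37C with 3 nM (final) 1-alpha,25-dihydroxyvitamin D3. CellTiter-Glo luminescence, 30 min, room temperature.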
A general note: Quantitative high-throughput screening tests each substance at several concentrations.

A short description of experiment [3]: qHTS assay to identify small molecule agonists of the NFkB signaling pathway (AID 1159509; active = well fitted curve in the direction sought with a large enough effect in the signal ratio in the repeat runs, not every such curve was filed as active; the % refers to the signal ratio; also: series mostly up to about 61 µM). The essentials:
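Agonist activity was read as beta-lactamase-driven FRET change (460 and 530 nm emission, 405 nm excitation) following 1.5 hr substrate loading at room temperature. Beforehand, ME-180 NFkB-bla reporter cells were treated with compounds for 5 hr at 37 C.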

The nature of experiment [4]: qHTS assay to identify small molecule agonists of the NFkB signaling pathway - cell viability counter screen (AID 1159515; calls by dose curve; also: series mostly up to about 61 µM; nearly all actives have a fitted effect of over 55% in size). The essentials:
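Parallel cytotoxicity counter screen in ME-180 cells carrying an NFkB-response-element beta-lactamase reporter, 2,000 cells/well. Compound exposure lasted 5 hr at 37 C, 5% CO2. Cell viability was quantified by CellTiter-Glo luminescence.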

Experiment [5] is described as follows: qHTS assay to identify small molecule agonists of the endoplasmic reticulum stress response signaling pathway (AID 1159516; active = well fitted activation curve with a large enough effect in the signal ratio in the repeat runs, not every such curve was filed as active; the % refers to the signal ratio). The method, boiled down: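 Using a HeLa line with an ESRE-driven beta-lactamase gene, agonist activity was measured by FRET substrate fluorescence (460 and 530 nm emission) after cells were treated with compounds for 5 hr at 37 C and 5% CO2.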

Experiment [6] in a line: qHTS assay to identify small molecule agonists of the endoplasmic reticulum stress response signaling pathway - cell viability counter screen (AID 1159517; calls by dose curve; also: nearly all actives have a fitted effect of over 50% in size; also: potency is read from the fitted curve at half-maximal effect). The essentials:
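In parallel with the ESRE reporter read, cytotoxicity was scored by CellTiter-Glo luminescence (30 min, room temperature) on HeLa ESRE-bla cells dosed for 5 hr.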

Experiment [7] concerns the target Nuclear receptor ROR-gamma (Homo sapiens) (UniProt P51449). The experiment is described as follows: qHTS assay to identify small molecule antagonists of the retinoid-related orphan receptor gamma (ROR-gamma) signaling pathway (AID 1159521; also: nearly all actives have a fitted effect of over 50% in size; also: potency is read from the fitted curve at half-maximal effect). The essentials:
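Luminescence readout (ONE-Glo, 30 min RT) after 16 h doxycycline induction; loss of signal scored as antagonism. CHO cells with TET-inducible RORγ and RORE-LUC reporter; compounds added 2 h before 1 uM final doxycycline.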

Experiment [8] can be described thus: qHTS assay to identify small molecule agonists of the AP-1 signaling pathway - cell viability counter screen (AID 1159525; calls by dose curve; also: nearly all actives have a fitted effect of over 55% in size; also: potency is read from the fitted curve at half-maximal effect). The method, boiled down: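 Same-well cytotoxicity counter screen of the Tox21 10K library in ME-180 cells. The readout is ATP-dependent luminescence after 5 h compound treatment. Data are normalised to DMSO and tetra n-octyl ammonium bromide controls.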

Experiment [9] in a line: qHTS assay to identify small molecule agonists of the AP-1 signaling pathway (AID 1159526; calls by dose curve).
A short description of experiment [10]: qHTS assay to identify small molecule antagonists of the retinoid acid receptor (RAR) signaling pathway - cell viability counter screen (AID 1159551). Also: nearly all actives have a fitted effect of over 35% in size. Also: potency is read from the fitted curve at half-maximal effect. The method, boiled down: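 ATP-based viability, C3RL4 cells, 6 h at 37 C with 1 uM final retinol co-added after compound; luminescence read 30 min post CellTiter-Glo, RT.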
A short description of experiment [11]: qHTS assay to identify small molecule antagonists of the retinoic acid receptor (RAR) signaling pathway (AID 1159552; also: nearly all actives have a fitted effect of over 50% in size; also: potency is read from the fitted curve at half-maximal effect). The essentials:
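Luminescence from a RARE luciferase reporter in C3RL4 cells served as read-out. Cells received compounds together with 1 uM final retinol and incubated 6 hr at 37 C before detection reagent was added for 30 min at room temperature.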

The nature of experiment [12]: qHTS assay to identify small molecule antagonists of the retinoid-related orphan receptor gamma (ROR-gamma) signaling pathway - cell viability counter screen (AID 1159520). Also: nearly all actives have a fitted effect of over 50% in size. Also: potency is read from the fitted curve at half-maximal effect. The essentials:
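Tet-on ROR gamma CHO cells were given compounds for 2 hr, then doxycycline hyclate at 1 uM final, and incubated 16 hr at 37 C. Viability was measured as ATP content by CellTiter-Glo luminescence.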

Experiment [13] is described as follows: qHTS assay to identify small molecule agonists of the RXR signaling pathway - cell viability counter screen (AID 1159529). Also: nearly all actives have a fitted effect of over 50% in size. Also: potency is read from the fitted curve at half-maximal effect. The essentials:
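Luminescence from CellTiter-Glo (30 min, RT) measured viability in the same wells as the beta-lactamase reporter readout. Cells: GeneBLAzer RXR-alpha HEK 293T, 2% charcoal-stripped FBS. Compound exposure 16 hr, 37 C.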

The target in experiment [14] is Retinoic acid receptor RXR-alpha (Homo sapiens) (UniProt P19793). Put plainly: qHTS assay to identify small molecule agonists of the RXR signaling pathway (AID 1159527; calls by dose curve; also: nearly all actives have a fitted effect of over 35% in size). The essentials:
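Agonist mode; 9-cis retinoic acid positive control. HEK 293T UAS-bla reporter cells, 2% charcoal-stripped FBS, 16 hr compound exposure at 37 C/5% CO2. LiveBLAzer B/G FRET substrate 2 hr RT; ex 405, em 460/530 nm.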

Experiment [15] is described as follows: qHTS assay to identify small molecule antagonists of the estrogen related receptor (ERR) signaling pathway - cell viability counter screen (AID 1224818). Also: potency is read from the fitted curve at half-maximal effect.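 Also: viability measured after 17.5 h of compound exposure.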 The method, boiled down: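 Quantitative high-throughput viability counter screen in ERR cells. Compounds (DMSO) incubated 17.5 h at 37 C; read-out was CellTiter-Fluor fluorescence.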
Experiment [16] in a line: qHTS assay to identify small molecule antagonists of the estrogen related receptor signaling pathway with the pleiotropic PPARgamma coactivator (PGC) cell viability counter screen (AID 1224822; also: potency is read from the fitted curve at half-maximal effect). The method, boiled down:
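Cytotoxicity in the PGC/ERR cell line is assessed with CellTiter-Fluor, read as fluorescence intensity 30 min after reagent addition, following 17.5 h compound treatment at 37 C.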

A short description of experiment [17]: qHTS assay to identify small molecule agonists of the retinoic acid receptor (RAR) signaling pathway (AID 1159553). Also: potency is read from the fitted curve at half-maximal effect. The method, boiled down:
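Quantitative high-throughput format: the Tox21 10K library was tested on C3RL4 RARE-luciferase cells for 6 hr at 37 C and 5% CO2, with luminescence measured after a 30 min room-temperature reagent step.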

“And” between values parts separate entries of the source, which are not always exact repeats. Equal entries are not always repeated. Results filed as inconclusive are left out. A structure can be active in one record and inactive in another. The source made the active and inactive calls. Unless noted, calls follow the shape of the dose curve; as a rule, active = well fitted curve in the direction sought with a large enough effect in the repeat runs; inconclusive = weak or mixed curves; inactive = no such curve, though single readings can be large; an effect the other way counts as inactive or inconclusive.

Retinoic acid receptor RXR-alpha (Homo sapiens), sequence (P19793 whole entry, looked up): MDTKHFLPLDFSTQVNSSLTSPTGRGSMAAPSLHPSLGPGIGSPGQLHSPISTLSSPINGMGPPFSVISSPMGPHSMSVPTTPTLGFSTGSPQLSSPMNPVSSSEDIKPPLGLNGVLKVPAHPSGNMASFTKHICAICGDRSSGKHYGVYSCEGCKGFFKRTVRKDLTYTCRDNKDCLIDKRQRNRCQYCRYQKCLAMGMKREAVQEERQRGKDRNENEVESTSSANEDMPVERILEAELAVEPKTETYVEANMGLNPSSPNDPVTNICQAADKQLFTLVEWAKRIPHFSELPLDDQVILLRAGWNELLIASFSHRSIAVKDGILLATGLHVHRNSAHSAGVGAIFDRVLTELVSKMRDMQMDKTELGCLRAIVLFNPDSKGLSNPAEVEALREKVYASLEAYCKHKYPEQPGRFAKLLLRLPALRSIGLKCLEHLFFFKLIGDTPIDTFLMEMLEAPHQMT

As for `Cc1cccc(N(C)C(=S)Oc2ccc3ccccc3c2)c1`, the Potency result in experiment [1], in experiment [4], in experiment [5], in experiment [6], in experiment [7] and in experiment [8] was “inactive” in each case. The Potency result in experiment [10] and in [11] was “inactive” each time. Further, in [2], the Potency is 15.5 µM (active) and inactive. The molecule was classed as inactive in experiment [3] and in experiment [9].

`c1ccc2sc(SSN3CCOCC3)nc2c1`: the Potency in experiment [1] is 19.5 µM (active) and 49 µM (active); in experiment [12] it was 27.3 µM (active); in [7], 19.3 µM (active) and 54.5 µM (active); in experiment [10], 61 µM (active). In experiment [3], the result was inactive. Moreover, the Potency result in experiment [4], in experiment [6], in experiment [8] and in [13] was “inactive” throughout.

Turning to `Oc1ccc(O)cc1`, the Potency entry in [1], in [6], in [8], in experiment [14], in [13] and in experiment [15] was “inactive” throughout. For the same molecule, the Potency entry in experiment [16] is “inactive”. Besides, the call in experiment [3] and in experiment [9] was inactive. The Potency was 21.6 µM (active) and 38.6 µM (active) and 23.7 µM (active) in experiment [7]; 17.1 µM (active) and 24.3 µM (active) and 10.6 µM (active) in [11].

Regarding `Nc1ccccc1N`, the Potency entry in experiment [1], in [4], in experiment [6], in experiment [7], in [8] and in [13] was “inactive” in each case. Further, the Potency entry in experiment [10], in experiment [11] and in experiment [15] was “inactive” in each case. The result in experiment [3] and in [9] was inactive.

Regarding `C#C[C@]1(O)CC[C@H]2[C@@H]3CCC4=Cc5oncc5C[C@]4(C)[C@H]3CC[C@@]21C`, the Potency is 54.9 µM (active) and inactive in [1]; 17.2 µM (active) and 16.8 µM (active) in [7]; 54.9 µM (active) and inactive in experiment [8]; 21.9 µM (active) in experiment [13]. Moreover, the Potency result in experiment [2], in [5], in [6], in experiment [12] and in experiment [10] was “inactive” in each case. Moreover, the molecule was classed as inactive in [3] and in [9].

`S=C(NC1CCCCC1)NC1CCCCC1`: the Potency is 24.5 µM (active) in experiment [1]; 48.6 µM (active) in experiment [7]; 9.5 µM (active) and 9.69 µM (active) in [17]. In addition, the molecule was called inactive in [3]. For the same molecule, the Potency result in experiment [4], in experiment [6], in experiment [12], in experiment [8], in experiment [13] and in experiment [10] was “inactive” in each case. Besides, in [11], the Potency result is “inactive”.

Consider `O=C(c1ccccc1)c1ccc(O)cc1O`, for which the Potency result in experiment [1], in experiment [4], in [5], in experiment [6], in experiment [8] and in experiment [10] was “inactive” each time. In addition, the Potency entry in experiment [17] was “inactive”. Besides, the outcome in experiment [3] and in experiment [9] was inactive. The Potency is 55.5 µM (active) and inactive in experiment [7]; 25 µM (active) and inactive in experiment [13]; 55.5 µM (active) and inactive in experiment [11].

For the molecule `CC(C)OC(=O)C(C)(C)Oc1ccc(C(=O)c2ccc(Cl)cc2)cc1`, the Potency was 13.8 µM (active) and inactive in [1]; 68.6 µM (active) in [7]. The Potency result in experiment [2], in experiment [4], in experiment [5], in experiment [6], in [8] and in experiment [13] was “inactive” each time. Also, the Potency entry in experiment [10], in experiment [11], in [17], in experiment [15] and in [16] was “inactive” each time. The molecule was classed as inactive in experiment [3] and in experiment [9].

For `O=CCCCC=O`, the Potency result in experiment [1], in [4], in experiment [8], in experiment [14], in [13] and in experiment [10] was “inactive” throughout. The molecule was classed as inactive in experiment [3] and in [9]. Further, the Potency in experiment [6] was 54.9 µM (active); in experiment [7], 29.6 µM (active) and inactive.

Take `C=C(C)C1CC=C(C)CC1` (centres undefined): the Potency entry in experiment [1], in experiment [2], in experiment [4], in [5], in experiment [6] and in [12] was “inactive” each time. Besides, the Potency entry in experiment [8], in experiment [14], in [13] and in [10] was “inactive” each time. Also, the outcome in experiment [9] was inactive.

With `COC(=O)C1=C(C)NC(C)=C(C(=O)OCCN(C)Cc2ccccc2)C1c1cccc([N+](=O)[O-])c1` (centres undefined), the Potency was 54.6 µM (active) in experiment [1]; 30.5 µM (active) and 29.8 µM (active) in experiment [7]; 24.4 µM (active) in [13]; 23.7 µM (active) in experiment [15]; 23.7 µM (active) in experiment [16]. Also, the result in [3] was inactive. In addition, the Potency result in experiment [4], in [5], in experiment [6], in experiment [8] and in experiment [10] was “inactive” each time.

As to `COc1cc([C@@H]2c3cc4c(cc3[C@H](O)[C@H]3COC(=O)[C@H]23)OCO4)cc(OC)c1OC`, the Potency entry in experiment [1], in experiment [2], in experiment [4], in [6], in [12] and in [8] was “inactive” each time. For the same molecule, the Potency entry in [13], in experiment [10] and in experiment [17] was “inactive” throughout. Further, the outcome in experiment [3] was inactive. For the same molecule, in [7], the Potency was 0.0306 µM (active).

For the origin of these results see PubChem BioAssay (Tox21).
